aSyn UTR act: Activators via SNCA 5'UTR binding, MLPCN. alpha-synuclein 5'UTR reporter, activators screen. activity score, % (tested at 7.5 µM), hits read low. hit rate 7.1% among 300,000; in the data active means activity score below about -60%
Each line names hits and unclear results; the compound was inactive in the other large screens. A selection follows.

O=C(COC(=O)c1ccc[nH]c1=O)NCCc1ccc(Cl)cc1Cl	aSyn UTR act -98
Nc1nc(CSc2ncccn2)nc(Nc2ccccc2)n1	aSyn UTR act -147.8
Cc1ccsc1/C=N/n1cnc2sc(C)c(C)c2c1=O	aSyn UTR act -101.2
CC1=NN(C(N)=S)C(=O)C1N=Nc1ccc(C)c(Br)c1 (stereo not drawn)	aSyn UTR act -128
O=C(NCc1ccco1)c1ccc(Cn2c(=O)c3ccccc3n(Cc3cccc(Cl)c3)c2=O)cc1	none
COc1cc(NC(=O)N2CCNC2=O)cc(C(=O)Nc2cccc(C(F)(F)F)c2)c1	none
Cc1nnc(SCC(=O)Nc2nc3c(s2)CC(C)CC3)s1 (stereo not drawn)	aSyn UTR act -75
CC(C)CCOc1ccc(C(=O)NCCC(=O)N2CCOCC2)cc1	aSyn UTR act -82
CCOCCCNC(=O)c1cc2c(=O)n(CC)c3ccccc3c2s1	aSyn UTR act -79.9
CCN(C(=O)c1cc2c(=O)n3ccccc3nc2s1)C1CCCCC1	aSyn UTR act -71
Cc1ccc(OCc2cc(C(=O)N3CCC(C(O)C(C)C)CC3)no2)cc1C (stereo not drawn)	aSyn UTR act -80
O=C1CCCc2nc3c(cc21)C(O)Oc1c-3ccc2ccccc12 (stereo not drawn)	aSyn UTR act -118
COc1cccc(NC(=O)COC(=O)c2c(F)cccc2Cl)c1	aSyn UTR act -148
COc1ccc2[nH]c(=O)c(CN(Cc3cccs3)S(=O)(=O)c3c(C)ccc4nsnc34)cc2c1	none
O=C(Nc1ccc2ncccc2c1)Nc1ccc2ncccc2c1	aSyn UTR act -179
Cc1nc2ccccc2c(=O)n1/N=C/c1cccs1	aSyn UTR act -78.6
Cc1c(NC(=O)c2ccccc2N)cccc1C(=O)O	aSyn UTR act -155
Cn1c(SCc2ccc(F)cc2)nnc1-c1cnccn1	aSyn UTR act -84.7
CC(=O)c1ccc(N2Cc3ccccc3C2=NC(=O)c2cccs2)cc1	aSyn UTR act -69
CC(C)Cc1cc(C(=O)NCc2ccco2)no1	aSyn UTR act -92
O=c1c2c3c(sc2nc2sc(CN4CCCCC4)cn12)CCCC3	aSyn UTR act -87
CCCCOC(=O)Nc1nnc(C(C)C)s1	aSyn UTR act -127
CCN(CC)C(=O)c1ccc(COc2ccc(Cl)c(C)c2)o1	aSyn UTR act -119.2
COc1ccc(C(=O)Nc2nc3ccccc3[nH]2)cc1OC	aSyn UTR act -147
COc1ccc(N2CCN(C(=O)c3ccc(NS(=O)(=O)c4cccs4)cc3)CC2)cc1	aSyn UTR act -75
Cc1ccc(-c2ccc(SCC(=O)Nc3nonc3C)nn2)cc1	aSyn UTR act -87.0
CC1(C)CC(=O)c2sc(NC(=O)c3ccco3)nc2C1	aSyn UTR act -120
COc1cccc(/C=N/n2c(N)nc3ccccc32)c1OC	aSyn UTR act -154.5
Cc1cccc(N/N=C(\C(N)=O)C2=NC(C)(C)Cc3ccccc32)c1	none
COC(=O)c1cc(-c2ccc(C)cc2)n[nH]1	aSyn UTR act -106.3
COCCn1c(/C=C/c2ccccc2)nc2ccccc21	aSyn UTR act -156
Cc1cc(OCc2ccc(C(=O)n3cccn3)o2)ccc1Cl	aSyn UTR act -62.0
Cc1cc(C)cc(NC(=O)/C=C/c2ccc([N+](=O)[O-])s2)c1	aSyn UTR act -244
COCCn1c(C)cc(C2=NNC(=NC3CC3)SC2)c1C	none
CNC(=O)c1[nH]nc2c1CCc1cc(OC)ccc1-2	aSyn UTR act -105
O=C(CNC(=O)c1ccccc1F)N/N=C/c1cccs1	aSyn UTR act -94
CCN(CC)c1ccc2cc(C(N)=O)c(=O)oc2c1	aSyn UTR act -98
C/C(=N\NC(=O)c1ccoc1C)c1ccccc1	aSyn UTR act -127
Cc1cc(-c2ccc(N3CCOCC3)cc2)nc2ccccc12	aSyn UTR act -307
O=C(Nc1ccccc1[N+](=O)[O-])C1COc2ccccc2O1 (stereo not drawn)	aSyn UTR act -221.5
Cc1[nH]c(C)c(C(=O)/C=C/c2ccc([N+](=O)[O-])cc2)c1C	aSyn UTR act -232
CN(C)/C=C1\N=C(c2ccc(Cl)cc2Cl)OC1=O	aSyn UTR act -149.1
CCOc1cc(/C=N/Nc2ncnc(Cl)c2N)ccc1O	aSyn UTR act -89
COc1ccc(/C=C/c2nc3ccccc3n2Cc2ccccc2OC)cc1	aSyn UTR act -153
CCCC(=O)Nc1ccc(-c2nc3cc(C)c(C)cc3o2)c(O)c1	aSyn UTR act -129
Cc1c(OCC(=O)C(C)(C)C)ccc2c3c(c(=O)oc12)CCCC3	aSyn UTR act -97
O=C1C=C(Nc2ccc(O)cc2)C(=O)c2ccccc21	none
Cc1[nH]c2ccccc2c1C(=O)CSC(=S)N(C)C	aSyn UTR act -76
Cc1sc2nc3ccc(N4CCCC4)nn3c(=O)c2c1C	aSyn UTR act -171
O=C(CSc1nc(O)c(Cc2ccccc2)c(=O)[nH]1)c1ccccc1	aSyn UTR act -63
CC1(C)Oc2cc3oc(-c4cc(O)cc(O)c4)cc3cc2CC1O (stereo not drawn)	none
Cc1ccc(C(=O)Nc2ccc3c(c2)OCCO3)c(Cl)c1	none
O=C(O)CC(C(=O)O)n1nc(-c2ccccc2)cc1-c1ccccc1 (stereo not drawn)	aSyn UTR act -77
CC(C)OC(=O)/C(=C\c1ccc2c(c1)c1ccccc1n2C)NC(=O)c1ccccc1	aSyn UTR act -113
CNS(=O)(=O)c1ccc(NC(=O)c2ccccn2)cc1	aSyn UTR act -73
O=S(=O)(c1ccc(-c2nnc(SCc3nnc(-c4ccccc4)o3)o2)cc1)N1CCCC1	aSyn UTR act -117

Bioassay records (PubChem BioAssay)
